This note sets out measurements from the supplement of paper PMC13380429.

Structures are written as SMILES.

One assay deals with Vero E6 infected with SARS-CoV-2. Put plainly: morphology score (similarity to uninfected cells); higher = more like uninfected cells. The conditions noted are these: 24 h.
In the case of `O=C(CCCN1CCC2(CC1)C(=O)N(Cc1cccc(F)c1)CN2c1ccccc1)c1ccc(F)cc1` [3'-fluorobenzylspiperone] (0.833333 µM), the morphology score was 0.325.
Regarding `Cc1ccc(Oc2ccccc2-c2csc(N=C3NCCCN3)n2)c(C)c1` [abafungin] (10 µM), the morphology score stood at 0.0754.
Still for that read-out and setting: the figure for `CCC/N=C1\S/C(=C\c2ccc(OC[C@H](O)CO)c(Cl)c2)C(=O)N1c1ccccc1C` [ponesimod] (10 µM) is -0.2; for `CCNC1(C(N)=O)CCN(c2ncnc3c2nc(-c2ccccc2Cl)n3-c2ccc(Cl)cc2)CC1` (10 µM) it is -0.024; for `O=C(Nc1ccc([N+](=O)[O-])cc1O)Nc1ccccc1Br` (0.833333 µM) it is 0.0726.
In the case of `CO[C@@]1(NC(=O)C(C(=O)O)c2ccc(O)cc2)C(=O)N2C(C(=O)O)=C(CSc3nnnn3C)CO[C@@H]21` (stereo partly drawn) [moxalactam] (10 µM), the morphology score is -0.0497.
On the same count and under the same terms, the figure for `CC(=O)N(CC(O)CO)c1c(I)c(C(=O)NCC(O)CO)c(I)c(C(=O)NCC(O)CO)c1I` (stereo not drawn) [iohexol] (10 µM) is 0.142.
The same measure, in the same setting: the value for `O=C(NCC1CCCCN1)c1cc(OCC(F)(F)F)ccc1OCC(F)(F)F` (stereo not drawn) [flecainide] (10 µM) was 0.193; that for `C/C(=C\c1csc(C)n1)[C@@H]1C[C@@H]2O[C@]2(C)CCC[C@H](C)[C@H](O)[C@@H](C)C(=O)C(C)(C)[C@@H](O)CC(=O)N1` [ixabepilone] (10 µM) was -0.0812; that for `N=C(N)NCCC[C@H](NC(=O)[C@@H]1CCCN1C(=O)[C@@H]1CSSC[C@H](N)C(=O)N[C@@H](Cc2ccc(O)cc2)C(=O)N[C@@H](Cc2ccccc2)C(=O)N[C@@H](CCC(N)=O)C(=O)N[C@@H](CC(N)=O)C(=O)N1)C(=O)NCC(N)=O` [vasopressin] (10 µM) was 0.0923.
Still for that read-out and setting: the figure for `CC1=C(/C=C/C(=C/C=C/C(C)=C/C(=O)O)c2ccc(C)cc2)C(C)(C)CCC1` (10 µM) is 0.171; for `C[C@]12COC(=O)C[C@@H]1CC[C@@H]1[C@@H]2CC[C@@]2(C)[C@H]1CC[C@]2(C)O` [Oxandrolone] (10 µM) it is 0.0356.
Compound `COc1ccc2cccc(CCNC(C)=O)c2c1` [agomelatine] (10 µM) came in with a morphology score of 0.11.
On the same count and under the same terms, the value for `N#CN=C(NCCCCCCOc1ccc(Cl)cc1)Nc1ccncc1` (10 µM) was -0.0862; that for `CCCN(CCC)CCc1ccc(OC)c(OCCc2ccccc2)c1` (10 µM) was 0.353; that for `O.O=[Si]=O.O=[Si]=O.O=[Si]=O.O=[Si]=O.[O]=[Mg].[O]=[Mg].[O]=[Mg]` (10 µM) was 0.0643.
With `C#C[C@]1(O)CC[C@H]2[C@@H]3CCC4=C(CCC(=O)C4)[C@H]3CC[C@@]21C` [noretynodrel] (10 µM), the morphology score was 0.0184.
`COc1ccc(-c2cc(=S)ss2)cc1` [anethole-trithione] (10 µM) displayed a morphology score of 0.0605.

The next assay has the same test system. The assay is described as follows: SARS-CoV-2 infection rate relative to infected DMSO; higher = more infection, active = 60 or less. The following applies: 24 h.
Consider `COc1ccc(/C=C/CCCCOc2ccc(C(=O)c3cccc(C(=O)O)c3)cc2CCC(=O)O)cc1` (10 µM), for which the SARS-CoV-2 infection rate is 95% (inactive).
The same measure, in the same setting: the figure for `CCCC(O)C(CC)CO` (stereo not drawn) [2-ethyl-1,3-hexanediol] (0.833333 µM) is 116% (inactive); for `Cc1ccc(C(=O)Nc2ccc(CN3CCN(C)CC3)c(C(F)(F)F)c2)cc1C#Cc1cnc2[nH]ncc2c1` (10 µM) it is 98% (inactive); for `COc1ccc2cc([C@H](C)C(=O)O)ccc2c1` [naproxen] (10 µM) it is 106% (inactive).
Consider `Cc1cn([C@H]2O[C@@H](CO)[C@H](O)[C@H]2F)c(=O)[nH]c1=O` [clevudine] (10 µM), for which the SARS-CoV-2 infection rate was 107% (inactive).
For `CON(C)C(=O)N1N=C(c2cc(F)ccc2F)S[C@@]1(CCCN)c1ccccc1` [filanesib] (0.833333 µM), the SARS-CoV-2 infection rate was 99% (inactive).
Take `CCN(C(=O)c1c(O)c2c(Cl)cccc2n(C)c1=O)c1ccccc1` [laquinimod] (10 µM): the SARS-CoV-2 infection rate is 99% (inactive).
Still for that read-out and setting: the figure for `CC(=O)NCCCOc1ccc(C(=O)N2CCC(N3C(=O)CCc4ccccc43)CC2)cc1` (10 µM) is 102% (inactive); for `Cc1ccc(NC(=O)C(C)C)cc1C1CCN(Cc2ccc(Oc3ccc(F)c(F)c3)cc2)CC1` (0.833333 µM) it is 90.5% (inactive).
Consider `Nc1nnc(-c2cccc(Cl)c2Cl)c(N)n1` [lamotrigine] (10 µM), for which the SARS-CoV-2 infection rate was 110% (inactive).
Still for that read-out and setting: the value for `COc1cc(NS(C)(=O)=O)ccc1Nc1c2ccccc2nc2ccccc12` [amsacrine] (10 µM) was 108% (inactive); that for `CC1(C)CCC(C)(C)c2cc(C3(c4ccc(C(=O)O)cc4)OCCO3)ccc21` (10 µM) was 110% (inactive); that for `OC[C@H]1O[C@H](O[C@H]2O[C@H](CO)[C@@H](O)[C@H](O)[C@H]2O)[C@H](O)[C@@H](O)[C@@H]1O` [cabaletta] (10 µM) was 104% (inactive).
On the same count and under the same terms, the value for `CC(=O)[C@@]12O[C@](C)(c3ccccc3)O[C@@H]1C[C@H]1[C@@H]3CCC4=CC(=O)CC[C@]4(C)[C@H]3CC[C@@]12C` [algestone-acetophenide] (10 µM) was 88.5% (inactive); that for `COc1ccc([C@]2(C#N)CC[C@@H](C(=O)O)CC2)cc1OC1CCCC1` [cilomilast] (10 µM) was 104% (inactive).
Consider `COc1cc(S(C)(=O)=O)ccc1Nc1nc2ccc(-c3ccc(NC(=O)[C@H](C)c4ccc(F)cc4)cc3)cn2n1` (10 µM), for which the SARS-CoV-2 infection rate was 105% (inactive).
Same read-out and setting: the figure for `CCCCOC(=O)c1ccc(N)cc1` [butamben] (10 µM) is 108% (inactive); for `CC(=O)O[C@H]1C[C@H](O[C@H]2[C@@H](O)C[C@H](O[C@H]3[C@@H](O)C[C@H](O[C@H]4CC[C@@]5(C)[C@H](CC[C@@H]6[C@@H]5C[C@@H](O)[C@]5(C)[C@@H](C7=CC(=O)OC7)CC[C@]65O)C4)O[C@@H]3C)O[C@@H]2C)O[C@H](C)[C@H]1O[C@@H]1O[C@H](CO)[C@@H](O)[C@H](O)[C@H]1O` [lanatoside-C] (0.833333 µM) it is 102% (inactive); for `COc1cc(COc2cc(N)c(Cl)cc2C(=O)CCC2CCN(CCNS(C)(=O)=O)CC2)cc(OC)c1` (0.833333 µM) it is 102% (inactive).
Same read-out and setting: the value for `CO/N=C(\C(=O)N[C@@H]1C(=O)N2C(C(=O)O)=C(COC(N)=O)CS[C@H]12)c1ccco1` (10 µM) was 98.5% (inactive); that for `CC(C)Nc1cccnc1N1CCN(C(=O)c2cc3cc(NS(C)(=O)=O)ccc3[nH]2)CC1` [delavirdine] (10 µM) was 110% (inactive).
Still for that read-out and setting: the value for `O=C(CNC(=O)c1cccc(C(F)(F)F)c1)N[C@@H]1CCN(Cc2ccc(Cl)cc2)C1` [teijin-compound-1] (10 µM) was 103% (inactive); that for `O=C(CCCN1CCC2(CC1)C(=O)N(Cc1cccc(F)c1)CN2c1ccccc1)c1ccc(F)cc1` [3'-fluorobenzylspiperone] (0.833333 µM) was 103% (inactive); that for `Cc1ccc(Oc2ccccc2-c2csc(N=C3NCCCN3)n2)c(C)c1` [abafungin] (10 µM) was 100% (inactive).
`CCC/N=C1\S/C(=C\c2ccc(OC[C@H](O)CO)c(Cl)c2)C(=O)N1c1ccccc1C` [ponesimod] (10 µM): the SARS-CoV-2 infection rate is 108% (inactive).
`CCNC1(C(N)=O)CCN(c2ncnc3c2nc(-c2ccccc2Cl)n3-c2ccc(Cl)cc2)CC1` (10 µM): the SARS-CoV-2 infection rate was 108% (inactive).
Regarding `O=C(Nc1ccc([N+](=O)[O-])cc1O)Nc1ccccc1Br` (0.833333 µM), the SARS-CoV-2 infection rate is 103% (inactive).
Consider `CO[C@@]1(NC(=O)C(C(=O)O)c2ccc(O)cc2)C(=O)N2C(C(=O)O)=C(CSc3nnnn3C)CO[C@@H]21` (stereo partly drawn) [moxalactam] (10 µM), for which the SARS-CoV-2 infection rate was 110% (inactive).
Same read-out and setting: the value for `CC(=O)N(CC(O)CO)c1c(I)c(C(=O)NCC(O)CO)c(I)c(C(=O)NCC(O)CO)c1I` (stereo not drawn) [iohexol] (10 µM) was 104% (inactive).
The same measure, in the same setting: the figure for `O=C(NCC1CCCCN1)c1cc(OCC(F)(F)F)ccc1OCC(F)(F)F` (stereo not drawn) [flecainide] (10 µM) is 87.5% (inactive); for `C/C(=C\c1csc(C)n1)[C@@H]1C[C@@H]2O[C@]2(C)CCC[C@H](C)[C@H](O)[C@@H](C)C(=O)C(C)(C)[C@@H](O)CC(=O)N1` [ixabepilone] (10 µM) it is 108% (inactive); for `N=C(N)NCCC[C@H](NC(=O)[C@@H]1CCCN1C(=O)[C@@H]1CSSC[C@H](N)C(=O)N[C@@H](Cc2ccc(O)cc2)C(=O)N[C@@H](Cc2ccccc2)C(=O)N[C@@H](CCC(N)=O)C(=O)N[C@@H](CC(N)=O)C(=O)N1)C(=O)NCC(N)=O` [vasopressin] (10 µM) it is 95.5% (inactive).
Same read-out and setting: the figure for `CC1=C(/C=C/C(=C/C=C/C(C)=C/C(=O)O)c2ccc(C)cc2)C(C)(C)CCC1` (10 µM) is 106% (inactive); for `C[C@]12COC(=O)C[C@@H]1CC[C@@H]1[C@@H]2CC[C@@]2(C)[C@H]1CC[C@]2(C)O` [Oxandrolone] (10 µM) it is 112% (inactive).
On to `COc1ccc2cccc(CCNC(C)=O)c2c1` [agomelatine] (10 µM), for which the SARS-CoV-2 infection rate is 114% (inactive).
Take `N#CN=C(NCCCCCCOc1ccc(Cl)cc1)Nc1ccncc1` (10 µM): the SARS-CoV-2 infection rate was 96.5% (inactive).
In the case of `CCCN(CCC)CCc1ccc(OC)c(OCCc2ccccc2)c1` (10 µM), the SARS-CoV-2 infection rate was 86.5% (inactive).
Same read-out and setting: the figure for `O.O=[Si]=O.O=[Si]=O.O=[Si]=O.O=[Si]=O.[O]=[Mg].[O]=[Mg].[O]=[Mg]` (10 µM) is 104% (inactive); for `C#C[C@]1(O)CC[C@H]2[C@@H]3CCC4=C(CCC(=O)C4)[C@H]3CC[C@@]21C` [noretynodrel] (10 µM) it is 108% (inactive); for `COc1ccc(-c2cc(=S)ss2)cc1` [anethole-trithione] (10 µM) it is 104% (inactive).
